Laboratory results taken from PubChem BioAssay (EPA / NIEHS).
Calls of active or inactive are those of the source. Rule for the calls: active = hit-call score of the fitted dose curve at least 0.9, where 1 is the maximum; inactive = score below 0.9.

Tests used:
[1] = target: Bile acid receptor (Homo sapiens) (UniProt Q96RI1); experiment: ATG_IR1_CIS: Attagene CIS-FACTORIAL HepG2 Assay for human Nuclear Receptor Subfamily 1 Group H Member 4 (NR1H4), IR1 submotif (AID 2282946); settings: IR1 reporter transcription, actives raise or lower the signal
Outline: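 Cells (human HepG2) carry transiently transfected cis-promoter reporter transcription units. Compounds are incubated 24 h, total RNA is reverse-transcribed and amplified, and labelled fragments are resolved by capillary electrophoresis. Curves use DMSO as baseline.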

[2] = ATG_GRE_CIS: Attagene CIS-FACTORIAL HepG2 Assay for human Glucocorticoid Response Elements (GRE) (AID 2282947); settings: HepG2 GRE cis-reporter, Attagene multiplex mRNA; actives raise or lower the signal
Outline: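 Transient MRTU transfection of human HepG2 liver cells; cis-regulated reporters report endogenous factors. 24 h dosing → RNA isolation → RT-PCR → 6-FAM primer extension → HpaI cut → CE fragment analysis. Bidirectional fit, DMSO negative control.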

[3] = ATG_ISRE_CIS: Attagene CIS-FACTORIAL HepG2 Assay for human Interferon Regulatory Factor 1 (IRF1) binding to an Interferon-Stimulated Response Element (ISRE) (AID 2282948); settings: HepG2 ISRE cis-reporter (Attagene), mRNA transcription readout; actives raise or lower the signal
Outline: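 Transfected HepG2 (multiple reporter transcription units, cis elements) dosed 24 h. RNA → oligo(dT) RT → PCR → 6-FAM primer extension → HpaI → CE. DMSO = negative control/baseline.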

[4] = ATG_M_32_CIS: Attagene CIS-FACTORIAL HepG2 Assay for M32 Transcription Factor (Internal Marker) (AID 2282949); settings: HepG2 Attagene cis-factorial M32 reporter, mRNA; actives raise or lower the signal;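 note: background control marker of the multiplexed CIS panel rather than a real target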
Outline: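 Fluorescent capillary electrophoresis peaks of HpaI-digested, FAM-labelled RT-PCR reporter products give the signal. Source: transiently transfected human liver HepG2 cells, 24 h after chemical dosing; bidirectional fitting against DMSO.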

[5] = ATG_M_06_CIS: Attagene CIS-FACTORIAL HepG2 Assay for M06 Transcription Factor (Internal Marker) (AID 2282950); settings: HepG2 Attagene CIS-FACTORIAL M06 internal marker reporter; actives raise or lower the signal
Outline: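 Steps: transfect HepG2 with multiplexed cis-element reporter constructs; dose chemical 24 h; extract RNA with DNase treatment; reverse-transcribe, PCR-amplify, 6-FAM label, HpaI digest; separate fragments by capillary electrophoresis. Activity fitted both directions versus DMSO.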

[6] = target: Hypoxia-inducible factor 1-alpha (Homo sapiens) (UniProt Q16665); experiment: ATG_HIF1a_CIS: Attagene CIS-FACTORIAL HepG2 Assay for human Hypoxia Inducible Factor 1 (HIF1A) (AID 2282951); settings: HepG2 Attagene cis-factorial HIF1a reporter transcription; actives raise or lower the signal
Outline: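 HepG2 cells transiently transfected with multiple cis-regulated reporter transcription units measure endogenous transcription factor activity. After 24 h exposure, reporter mRNA is quantified by RT-PCR with 6-FAM labelling, HpaI digestion and capillary electrophoresis. Bidirectional fitting against DMSO.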

[7] = target: Hepatocyte nuclear factor 6 (Homo sapiens) (UniProt Q9UBC0); experiment: ATG_HNF6_CIS: Attagene CIS-FACTORIAL HepG2 Assay for human Hepatocyte Nuclear Factor 6 (HNF6) (AID 2282952); settings: HepG2 Attagene cis-factorial HNF6 reporter transcription; actives raise or lower the signal
Outline: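 Cells are HepG2 carrying transiently transfected cis-promoter reporter units. Treatment lasts 24 h, after which reporter transcripts are reverse-transcribed, amplified, FAM-labelled and sized by capillary electrophoresis. DMSO serves as baseline.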

[8] = target: Heat shock factor protein 1 (Homo sapiens) (UniProt Q00613); experiment: ATG_HSE_CIS: Attagene CIS-FACTORIAL HepG2 Assay for human Heat Shock Transcription Factor 1 (HSE) (AID 2282953); settings: HepG2 HSE cis-reporter, Attagene RNA transcription; actives raise or lower the signal
Outline: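 Cells were transfected with cis-element-driven reporter constructs, dosed for 24 h, then total RNA was reverse-transcribed and reporter cDNA amplified, FAM-labelled and digested with HpaI. Fragments were resolved by capillary electrophoresis; gain or loss was fitted against DMSO.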

[9] = ATG_MRE_CIS: Attagene CIS-FACTORIAL HepG2 Assay for human Metal Responsive Element (MRE) (AID 2282954); settings: HepG2 MRE cis-reporter transcription, Attagene multiplex; actives raise or lower the signal
Outline: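 Transient MRTU transfection of HepG2 (FuGene 6); 24 h dosing; total RNA → oligo(dT) RT, PCR, 6-FAM primer extension, HpaI cut, CE. Bidirectional fit vs DMSO.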

[10] = ATG_PBREM_CIS: Attagene CIS-FACTORIAL HepG2 Assay for human Phenobarbital-responsive Enhancer Module (PBREM) (AID 2282955); settings: HepG2 PBREM cis-reporter, Attagene multiplexed transcription; actives raise or lower the signal
Outline: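 HepG2 cells transiently transfected with multiple cis-regulated reporter units measure endogenous transcription factor activity; 24 h compound exposure. Reporter mRNA quantified by RT-PCR, fluorescent labelling, HpaI digestion and capillary electrophoresis; bidirectional fit versus DMSO.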

[11] = target: Paired box protein Pax-6 (Homo sapiens) (UniProt P26367); experiment: ATG_Pax6_CIS: Attagene CIS-FACTORIAL HepG2 Assay for human Paired Box 6 (PAX6) (AID 2282956); settings: HepG2 CIS-FACTORIAL PAX6 reporter transcription, RNA readout; actives raise or lower the signal
Outline: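 Transient MRTU transfection of HepG2 → compound exposure 24 h → TriZol RNA, oligo(dT) RT → PCR, 6-FAM primer extension, HpaI cut → capillary electrophoresis; activity fitted both directions against DMSO.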

[12] = ATG_PXRE_CIS: Attagene CIS-FACTORIAL HepG2 Assay for human Pregnane X Receptor Element (PXRE) (AID 2282957); settings: HepG2 Attagene CIS-FACTORIAL PXRE reporter, mRNA; actives raise or lower the signal
Outline: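 Multiplexed cis-reporter assay in transiently transfected human HepG2 cells; 24 h chemical exposure. Reporter transcripts quantified by RT-PCR with fluorescent labeling and capillary electrophoresis.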

[13] = ATG_RORE_CIS: Attagene CIS-FACTORIAL HepG2 Assay for human RAR-related Orphan Receptor Element (RORE) (AID 2282959); settings: HepG2 Attagene cis-factorial RORE reporter, mRNA; actives raise or lower the signal
Outline: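 HepG2 cells carrying transiently transfected cis-regulated reporter units; RORE-driven reporter mRNA quantified 24 h post-dosing by RT-PCR, 6-FAM primer extension, HpaI digestion and capillary electrophoresis. Bidirectional fit versus DMSO.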

[14] = ATG_Sox_CIS: Attagene CIS-FACTORIAL HepG2 Assay for human SRY-box transcription factor (SOX) (AID 2282960); settings: HepG2 Attagene cis-factorial SOX reporter, mRNA; actives raise or lower the signal
Outline: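 HepG2 cells transiently transfected with multiple cis-regulated reporter units, then dosed for 24 h. Reporter mRNA quantified by RT-PCR, fluorescent labelling, HpaI digestion and capillary electrophoresis; bidirectional fit versus DMSO.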

[15] = target: Transcription factor Sp1 (Homo sapiens) (UniProt P08047); experiment: ATG_Sp1_CIS: Attagene CIS-FACTORIAL HepG2 Assay for human Specificity Protein 1 (Sp1) (AID 2282961); settings: HepG2 Sp1 cis-reporter transcription, actives raise or lower the signal
Outline: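 HepG2 cells transiently transfected with multiplexed cis-regulated reporter constructs, chemical exposure 24 h. Reporter mRNA quantified by RT-PCR with capillary electrophoresis; bidirectional fit relative to DMSO.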

[16] = target: Signal transducer and activator of transcription 3 (Homo sapiens) (UniProt P40763); experiment: ATG_STAT3_CIS: Attagene CIS-FACTORIAL HepG2 Assay for human Signal Transducer and Activator of Transcription 3 (STAT3) (AID 2282963); settings: HepG2, Attagene cis-factorial STAT3 reporter transcription; actives raise or lower the signal
Outline: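 Endogenous STAT3-responsive cis-element activity was read in transiently transfected HepG2 cells after 24 h treatment. Reporter transcripts were quantified via RT-PCR and capillary electrophoresis, with DMSO as negative control and bidirectional curve fitting.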

[17] = ATG_TA_CIS: Attagene CIS-FACTORIAL HepG2 Assay for human TA Basal Promoter (AID 2282964); settings: HepG2 Attagene CIS-factorial TA basal promoter reporter; actives raise or lower the signal
Outline: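 Steps: transfect HepG2 with MRTUs; dose 24 h; isolate RNA, DNase-treat, reverse-transcribe; PCR and FAM-label reporter cDNA; digest with HpaI 2h at 37 C; run capillary electrophoresis. Activity fitted both directions against DMSO.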

[18] = ATG_TCF_b_cat_CIS: Attagene CIS-FACTORIAL HepG2 Assay for human T-Cell-Factor with beta-catenin (TCF/b-cat) (AID 2282965); settings: HepG2 TCF/beta-catenin cis-reporter transcription, actives raise or lower the signal
Outline: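 Measured: reporter mRNA in HepG2 transiently transfected with cis-promoter reporter units, 24 h after chemical addition. Fitting was bidirectional, DMSO as negative control.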

[19] = ATG_PPRE_CIS: Attagene CIS-FACTORIAL HepG2 Assay for human Peroxisome Proliferator-activated Response Element (PPRE) (AID 2282958); settings: HepG2 PPRE cis-element reporter, Attagene transcription factor profiling; actives raise or lower the signal
Outline: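 HepG2 cells are transiently transfected with multiplexed cis-promoter reporter units to report endogenous PPAR activity. After 24 h dosing, reporter mRNA is read by RT-PCR and capillary electrophoresis. Fitting is bidirectional against DMSO.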

[20] = ATG_SREBP_CIS: Attagene CIS-FACTORIAL HepG2 Assay for human Sterol Regulatory Element Binding (SREBP) (AID 2282962); settings: HepG2 Attagene cis-factorial SREBP reporter, mRNA; actives raise or lower the signal
Outline: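 Transfected HepG2 (cis-regulated reporter library, endogenous TFs) → compound 24 h → total RNA → oligo(dT) RT → reporter-specific PCR → FAM primer extension, HpaI cut → CE fluorescence. Fit bidirectional vs DMSO.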

Measured: AC50

Sequence of Heat shock factor protein 1 (Homo sapiens) (Q00613 whole entry, looked up, the tested form may be a part): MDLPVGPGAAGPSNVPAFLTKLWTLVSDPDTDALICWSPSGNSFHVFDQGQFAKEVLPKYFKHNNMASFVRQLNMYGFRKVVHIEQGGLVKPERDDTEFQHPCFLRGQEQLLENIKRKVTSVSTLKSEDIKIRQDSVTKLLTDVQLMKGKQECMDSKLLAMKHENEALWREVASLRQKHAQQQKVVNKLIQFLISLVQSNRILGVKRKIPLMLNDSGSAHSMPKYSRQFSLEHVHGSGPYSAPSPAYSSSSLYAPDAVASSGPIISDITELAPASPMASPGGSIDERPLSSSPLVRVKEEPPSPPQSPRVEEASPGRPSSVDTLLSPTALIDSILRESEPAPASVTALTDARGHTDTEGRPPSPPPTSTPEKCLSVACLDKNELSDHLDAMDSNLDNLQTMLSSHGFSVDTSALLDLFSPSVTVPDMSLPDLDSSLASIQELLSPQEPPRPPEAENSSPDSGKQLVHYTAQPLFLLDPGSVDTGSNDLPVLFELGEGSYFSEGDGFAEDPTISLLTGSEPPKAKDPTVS
Sequence of Bile acid receptor (Homo sapiens) (Q96RI1 whole entry, looked up, the tested form may be a part): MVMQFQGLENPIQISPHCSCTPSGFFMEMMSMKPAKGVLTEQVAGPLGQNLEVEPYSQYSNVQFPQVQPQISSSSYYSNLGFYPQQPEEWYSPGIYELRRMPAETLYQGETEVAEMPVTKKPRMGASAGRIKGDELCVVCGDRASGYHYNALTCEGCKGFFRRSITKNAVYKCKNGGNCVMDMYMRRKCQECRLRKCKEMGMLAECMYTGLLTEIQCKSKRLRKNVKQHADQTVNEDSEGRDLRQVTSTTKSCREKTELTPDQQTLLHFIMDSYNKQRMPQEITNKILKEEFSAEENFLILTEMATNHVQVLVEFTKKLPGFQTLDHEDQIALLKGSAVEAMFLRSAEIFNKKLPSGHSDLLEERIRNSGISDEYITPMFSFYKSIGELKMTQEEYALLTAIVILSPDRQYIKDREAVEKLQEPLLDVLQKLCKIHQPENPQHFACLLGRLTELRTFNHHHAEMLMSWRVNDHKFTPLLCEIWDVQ
Sequence of Transcription factor Sp1 (Homo sapiens) (P08047 whole entry, looked up): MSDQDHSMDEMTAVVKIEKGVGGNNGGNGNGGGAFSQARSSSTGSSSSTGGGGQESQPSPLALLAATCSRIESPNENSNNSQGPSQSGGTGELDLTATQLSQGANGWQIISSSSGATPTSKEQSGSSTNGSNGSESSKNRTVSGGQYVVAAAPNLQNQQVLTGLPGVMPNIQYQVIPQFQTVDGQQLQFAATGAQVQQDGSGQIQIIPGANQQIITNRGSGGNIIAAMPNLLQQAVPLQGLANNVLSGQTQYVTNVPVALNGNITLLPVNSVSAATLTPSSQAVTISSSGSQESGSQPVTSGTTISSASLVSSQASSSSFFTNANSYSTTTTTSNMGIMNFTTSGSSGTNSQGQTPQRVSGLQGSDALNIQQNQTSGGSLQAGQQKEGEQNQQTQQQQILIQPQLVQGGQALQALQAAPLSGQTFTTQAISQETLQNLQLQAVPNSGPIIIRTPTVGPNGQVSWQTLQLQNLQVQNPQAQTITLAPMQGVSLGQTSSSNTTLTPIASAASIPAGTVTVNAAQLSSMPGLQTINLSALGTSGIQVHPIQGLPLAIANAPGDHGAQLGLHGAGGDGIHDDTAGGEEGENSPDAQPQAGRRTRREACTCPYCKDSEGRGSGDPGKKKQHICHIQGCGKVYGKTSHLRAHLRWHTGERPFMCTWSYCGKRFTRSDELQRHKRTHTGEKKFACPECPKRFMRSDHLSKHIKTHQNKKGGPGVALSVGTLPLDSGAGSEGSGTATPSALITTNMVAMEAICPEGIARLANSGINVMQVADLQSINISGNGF
Sequence of Paired box protein Pax-6 (Homo sapiens) (P26367 whole entry, looked up): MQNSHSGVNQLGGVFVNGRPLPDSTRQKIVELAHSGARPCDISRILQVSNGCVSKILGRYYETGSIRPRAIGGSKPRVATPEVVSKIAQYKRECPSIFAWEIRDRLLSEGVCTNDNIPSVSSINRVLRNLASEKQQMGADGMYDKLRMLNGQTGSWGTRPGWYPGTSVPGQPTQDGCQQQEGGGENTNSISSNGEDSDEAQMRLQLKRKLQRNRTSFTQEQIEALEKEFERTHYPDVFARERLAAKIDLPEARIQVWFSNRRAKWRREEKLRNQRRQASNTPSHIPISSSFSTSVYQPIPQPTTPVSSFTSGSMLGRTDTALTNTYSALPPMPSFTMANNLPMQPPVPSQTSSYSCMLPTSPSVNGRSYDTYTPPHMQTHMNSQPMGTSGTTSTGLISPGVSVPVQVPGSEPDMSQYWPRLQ
Sequence of Hypoxia-inducible factor 1-alpha (Homo sapiens) (Q16665 whole entry, looked up): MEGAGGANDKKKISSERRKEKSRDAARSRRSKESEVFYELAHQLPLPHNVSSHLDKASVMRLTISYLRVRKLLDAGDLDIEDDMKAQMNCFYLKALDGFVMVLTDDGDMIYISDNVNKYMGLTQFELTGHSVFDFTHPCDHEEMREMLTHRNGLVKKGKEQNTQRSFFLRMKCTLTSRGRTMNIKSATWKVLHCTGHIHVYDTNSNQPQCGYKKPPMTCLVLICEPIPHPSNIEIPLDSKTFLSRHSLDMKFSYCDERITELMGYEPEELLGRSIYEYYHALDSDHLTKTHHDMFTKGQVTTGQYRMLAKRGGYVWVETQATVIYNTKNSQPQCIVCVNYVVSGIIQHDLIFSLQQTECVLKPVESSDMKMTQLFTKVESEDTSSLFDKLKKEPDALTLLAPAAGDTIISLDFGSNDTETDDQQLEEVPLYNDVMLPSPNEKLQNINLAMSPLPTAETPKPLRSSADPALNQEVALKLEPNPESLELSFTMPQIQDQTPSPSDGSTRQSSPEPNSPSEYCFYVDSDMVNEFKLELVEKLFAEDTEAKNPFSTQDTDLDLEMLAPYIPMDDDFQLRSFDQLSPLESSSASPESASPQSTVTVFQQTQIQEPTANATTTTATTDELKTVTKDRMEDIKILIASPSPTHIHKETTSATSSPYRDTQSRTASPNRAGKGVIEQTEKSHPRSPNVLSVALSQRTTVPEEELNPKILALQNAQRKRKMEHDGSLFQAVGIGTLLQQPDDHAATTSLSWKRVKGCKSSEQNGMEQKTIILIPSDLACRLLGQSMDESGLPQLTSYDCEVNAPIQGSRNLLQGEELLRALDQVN
Sequence of Signal transducer and activator of transcription 3 (Homo sapiens) (P40763 whole entry, looked up): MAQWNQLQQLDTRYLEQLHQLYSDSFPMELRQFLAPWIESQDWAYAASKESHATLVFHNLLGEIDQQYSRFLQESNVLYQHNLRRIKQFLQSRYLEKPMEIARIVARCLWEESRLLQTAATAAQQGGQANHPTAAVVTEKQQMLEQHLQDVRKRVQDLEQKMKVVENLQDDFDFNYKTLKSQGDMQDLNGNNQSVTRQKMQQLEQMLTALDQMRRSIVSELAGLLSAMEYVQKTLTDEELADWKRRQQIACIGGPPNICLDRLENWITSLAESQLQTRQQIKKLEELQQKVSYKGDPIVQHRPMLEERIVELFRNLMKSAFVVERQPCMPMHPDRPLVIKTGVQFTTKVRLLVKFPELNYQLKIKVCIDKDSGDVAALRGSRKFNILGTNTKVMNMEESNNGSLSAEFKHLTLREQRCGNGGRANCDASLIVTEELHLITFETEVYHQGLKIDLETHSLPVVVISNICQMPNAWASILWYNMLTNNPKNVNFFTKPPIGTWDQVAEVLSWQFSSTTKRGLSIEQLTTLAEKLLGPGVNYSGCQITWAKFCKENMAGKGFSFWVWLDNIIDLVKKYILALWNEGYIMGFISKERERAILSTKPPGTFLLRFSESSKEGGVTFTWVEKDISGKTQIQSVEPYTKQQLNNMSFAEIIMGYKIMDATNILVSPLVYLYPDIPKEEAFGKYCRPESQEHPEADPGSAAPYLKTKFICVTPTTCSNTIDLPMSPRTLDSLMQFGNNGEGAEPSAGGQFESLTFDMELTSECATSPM
Sequence of Hepatocyte nuclear factor 6 (Homo sapiens) (Q9UBC0 whole entry, looked up): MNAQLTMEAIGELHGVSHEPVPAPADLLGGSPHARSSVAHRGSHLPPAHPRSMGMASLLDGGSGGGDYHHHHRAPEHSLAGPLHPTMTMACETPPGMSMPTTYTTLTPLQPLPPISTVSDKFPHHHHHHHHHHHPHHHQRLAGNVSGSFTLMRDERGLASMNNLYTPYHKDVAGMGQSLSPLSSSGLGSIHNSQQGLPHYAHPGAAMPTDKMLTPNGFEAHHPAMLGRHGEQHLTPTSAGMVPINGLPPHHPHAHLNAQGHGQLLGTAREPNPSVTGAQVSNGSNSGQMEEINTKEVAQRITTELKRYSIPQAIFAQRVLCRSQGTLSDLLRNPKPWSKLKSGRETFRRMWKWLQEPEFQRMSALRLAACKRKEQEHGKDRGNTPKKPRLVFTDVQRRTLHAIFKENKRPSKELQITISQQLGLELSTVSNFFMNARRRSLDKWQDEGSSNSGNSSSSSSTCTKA

CCOP(=S)(OCC)SCSc1ccc(Cl)cc1
active: [10] 5.81 µM | [12] 3 µM
not listed: [19] | [20]
inactive: all other assays above

CCCCC(CC)COP(=O)(Oc1ccccc1)Oc1ccccc1 (centres undefined)
active: [1] 25.6 µM | [6] 100 µM | [8] 72 µM | [9] 50.1 µM | [11] 100 µM | [12] 0.516 µM | [19] 37.7 µM | [15] 126 µM | [17] 55.3 µM
inactive: [2] | [3] | [5] | [7] | [10] | [13] | [14] | [16]

CC(O)C(F)(F)C(F)(F)F (centres undefined)
not listed: [18] | [19] | [20]
inactive: all other assays above

NNC(N)=S
not listed: [17] | [19]
inactive: all other assays above

CC(C)CBr
not listed: [4]
inactive: all other assays above

O=S(=O)(c1ccc(O)cc1)c1ccc(O)cc1
active: [12] 35.9 µM
not listed: [13] | [17] | [19]
inactive: all other assays above

CC(=O)c1ccc(-c2ccccc2)cc1
active: [12] 27.2 µM
not listed: [17] | [19]
inactive: all other assays above
